Assay outcomes from PubChem BioAssay.
TEAD-YAP inh – TEAD-YAP interaction inhibition | HEK-TIYL cells, TEAD-Gal4/YAP UAS-luciferase luminescence | inhibition, % at 9.12 µM | 640,000 tested, 1.4% active | AID 1259422; in the data active means inhibition above about 32%;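 further: 0% = median of test compound wells and 100% = reference inhibitor wells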
FBW7 act – human FBW7 E3 ligase activation, primary screen. AlphaScreen FBW7–phospho-cyclin E peptide binding, activator screen. normalized activity (activation), % at 26.1 µM. 650,000 tested, 0.13% active. AID 1259310; in the data active means normalized activity above about 1.9%;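 further: purified mutant Fbw7 with reduced substrate affinity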
MITF primary – inhibitors of human MITF; O75030; AlphaScreen MITF homodimerization, bead proximity signal; inhibition, % at 2.6 µM; 650,000 tested, 0.91% active; AID 1259374; in the data active means inhibition above about 50%;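 further: 0% = vehicle wells with protein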
GPR151 ag – activates the human receptor GPR151; Q8TDV0; PathHunter beta-arrestin GPR151 cells, luminescence; activation, % at 11.2 µM; 650,000 tested, 1% active; AID 1508602; in the data active means activation above about 4.9%;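 further: 0% = median of compound wells and 100% = cells with positive control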
Target sequence (Q8TDV0 whole entry, looked up): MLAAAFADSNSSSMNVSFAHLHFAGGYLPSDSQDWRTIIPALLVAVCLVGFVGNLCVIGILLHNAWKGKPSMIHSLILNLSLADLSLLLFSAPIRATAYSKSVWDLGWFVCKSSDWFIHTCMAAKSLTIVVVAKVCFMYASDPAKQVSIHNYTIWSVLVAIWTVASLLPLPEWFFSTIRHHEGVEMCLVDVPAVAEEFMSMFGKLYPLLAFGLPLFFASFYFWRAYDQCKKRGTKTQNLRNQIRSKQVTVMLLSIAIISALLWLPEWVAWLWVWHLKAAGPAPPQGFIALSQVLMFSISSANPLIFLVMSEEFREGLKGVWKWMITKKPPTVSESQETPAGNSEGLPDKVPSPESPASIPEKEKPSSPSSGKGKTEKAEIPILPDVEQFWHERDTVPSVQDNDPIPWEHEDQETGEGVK
* hit, by the source's call. Shown are actives, neighbours in structure and some others; about 3.4% of the full set was active somewhere.

SMILES | TEAD-YAP inh | FBW7 act | MITF primary | GPR151 ag
Cc1csnc1NC(=O)c1c(N)nc2c(c1C(F)(F)F)OC1=C(CCC1)O2 | 96* | 0 | 6 | 1
O=C(NCC(=O)c1ccccc1)NC(=O)C(F)(F)F | 5 | 0 | 22 | 0
c1ccc(OCCNc2ncnc3nc(N4CCN(c5ccccn5)CC4)[nH]c23)cc1 | 1 | 0 | 12 | 3
CC(C)Nc1ncnc2c1cnn2-c1ccc(Cl)cc1 | 56* | 0 | 18 | 0
COc1cccc(NC(=O)CN(C)CC(=O)Nc2ccc(-c3ccccc3)cc2)c1 | -7 | 0 | -1 | 1
CN=c1scc(C)n1/N=C/c1c[nH]c2ccc(Br)cc12 | 5 | 0 | 6 | 1
CCn1c(CNC(=O)C23CC4CC(CC(C4)C2)C3)nnc1SCC(=O)c1ccccc1 | 3 | 0 | 14 | 0
COc1cccc(S(=O)(=O)NCc2ccc(C(=O)Nc3cccnc3)cc2)c1 | 50* | 0 | 12 | 0
CC1CC(C)(C)Cc2c1sc1nc[nH]c(=O)c21 (centres undefined) | 17 | 0 | -10 | 3
CCCSc1nnc2c(n1)OC(c1ccccn1)Nc1ccccc1-2 (centres undefined) | -15 | 0 | 12 | 0
Cc1ccc(OCC(=O)Nc2cccc(NC(=O)c3cccs3)c2)cc1 | -14 | 0 | -2 | 0
CCn1c(Cc2ccccc2)nnc1SCC(=O)Nc1cc(C)on1 | 4 | 0 | 4 | -1
COc1cccc(CNC(=O)c2cnc3ccc(-c4cn[nH]c4)cn23)c1 | 88* | 0 | 0 | 0
O=C1/C(=C/c2c(F)cccc2Cl)SC(=Nc2ccccc2)N1C1CCCC1 | -13 | 0 | 6 | -1
Cc1cc(C(=O)CN2CCN(C)CC2)c(C)n1-c1ccc(Br)cc1 | 8 | 0 | 88* | -1
COc1ccc(C2=NN3C(C2)c2cccc(OC)c2OC3c2ccc(OC)cc2)cc1 (centres undefined) | -59 | 0 | -3 | -1
CNC(=O)C(NC(=O)c1ccccc1)=C1CCCCC1 | 43* | 0 | -3 | -1
COCCNC(=O)C(OC(=O)c1ccco1)c1ccccc1OC (centres undefined) | 14 | 1.9* | 9 | -1
CCCOc1ccc(N2C(=O)CC(N3CCCC3)C2=O)cc1 (centres undefined) | 4 | 0 | 9 | 1
COc1ccc(-c2nccc(Nc3cc(OC)c(OC)c(OC)c3)n2)cc1 | 60* | 0 | 0 | 2
COc1ccc(NC(=S)NNC(=O)Cc2cccn2C)cc1OC | -17 | 0 | -6 | 3
O=C1CCCN1CCCNc1nc(NC2CC2)c2ncn(-c3ccsc3)c2n1 | 34* | 0 | 8 | 3
c1ccc2[nH]c(CNc3nc(Nc4cnccn4)nc4c3ncn4-c3ccsc3)nc2c1 | 71* | 0 | -11 | 2
Oc1c(CN2CCN(c3cccc(C(F)(F)F)c3)CC2)cc(Br)c2cccnc12 | 37* | -1 | 1 | 0
COc1cc([N+](=O)[O-])cc(/C=N/NC(=O)c2ccccc2[N+](=O)[O-])c1O | -15 | -1 | 65* | 2
SMILES | TEAD-YAP inh | FBW7 act | MITF primary | GPR151 ag
COc1ccc(-c2cc3nc4c(c(N5CCC(O)CC5)n3n2)CCCC4)cc1 | 38* | 0 | -3 | 1
Cc1ccn2cc(-c3ccc4ccccc4c3)nc2c1 | 63* | 0 | -5 | -6
Cc1cccc(N=c2oc3ccccc3cc2-c2nc3ccccc3[nH]2)c1 | 47* | 0 | -8 | -11
Cn1c(N2CCCC(C(=O)NC3CC3)C2)nc2ccccc21 (centres undefined) | 9 | 0 | 7 | 1
COc1ccc(N2CCN(Cc3ccsc3)CC2)cc1 | -1 | 1 | 67* | -1
CC(C)CN1CCN(Cc2cccc3nccnc23)CC1CCO (centres undefined) | -5 | 0 | -1 | 0
O=C(OCC(=O)N1CCN(C(=O)c2ccco2)CC1)c1cc(O)c(O)c(O)c1 | -8 | 0 | 81* | -2
CCN1CCN(S(=O)(=O)c2c(Cl)cccc2Cl)CC1 | 4 | 0 | 15 | 4
CCOc1ccc(OCC(=O)Nc2nccs2)cc1 | 79* | 0 | 3 | -8
CCOC(=O)c1ccccc1NC(=O)c1sc(N)c(C(=O)OCC)c1C | 54* | 0 | 22 | 1
COc1ccc(C2Nc3ccccc3NC3=C2C(=O)CC(c2ccc(Cl)cc2)C3)cc1OC (centres undefined) | -1 | 0 | 3 | 2
CCN(CC)C(=O)C1CCCN(c2nc(NCCCN3CCCC3=O)c3ncn(-c4ccsc4)c3n2)C1 (centres undefined) | 35* | 0 | 8 | 1
O=c1[nH]c(-c2ccccc2O)nc2sc3c(c12)CCCC3 | -5 | 1 | 11 | -1
N#CC1=C(N)OC2=C(CCC/C2=C/c2ccoc2)C1c1ccoc1 (centres undefined) | -12 | 0 | 58* | 2
COC(=O)c1ccc(N2Cc3ccncc3C2=O)cc1 | -25 | 0 | 0 | 0
Cc1nc(N)sc1C(=O)N/N=C/c1c(F)cccc1Cl | -10 | 0 | 1 | -2
COc1ccc(NC(=O)CSc2nc3n[nH]c(C)c3c(=N)n2-c2ccccc2C)c(OC)c1 | -7 | 0 | 12 | -1
CC(NC(=O)CCc1ccccc1)C(=O)O (centres undefined) | 1 | 0 | 7 | 0
O=C(O)/C(=C/c1ccco1)NC(=O)c1ccccc1 | 7 | -1 | 17 | 0
CCN1CCN(CC(O)COc2ccc(Cl)cc2Cl)CC1 (centres undefined) | -5 | 0 | 1 | 0
Cc1ccc2sc(-c3ccc(NC(=O)/C=C/C(=O)O)cc3)nc2c1 | 92* | 1 | 10 | -4
Cc1cccc(NC(=O)C2CCC(CNc3c(N4CCCC4)c(=O)c3=O)CC2)c1C (centres undefined) | -2 | 0 | 6 | -1
Cc1ccc(SCC(=O)Nc2nnc(CC(=O)N3CCOCC3)s2)cc1 | -7 | 0 | 10 | 1
COC(=O)C(Sc1c(O)cc(C)oc1=O)(C(F)(F)F)C(F)(F)F | -10 | -1 | 5 | 0
O=C1c2ccccc2C(=O)N1CCN1CCCC2(C1)Nc1ccccc1-n1cccc12 (centres undefined) | -4 | 0 | 7 | 0
SMILES | TEAD-YAP inh | FBW7 act | MITF primary | GPR151 ag
CCOCC(=O)Nc1c(C(=O)Nc2ccc(F)c(Cl)c2)oc2ccccc12 | 7 | 0 | 2 | 3
COc1ccc(CCNc2nc(-c3c(C)nn(C)c3C)nc3c2ncn3-c2ccsc2)cc1 | -6 | 0 | 5 | 3
Cc1nnc(N/N=C/c2cc(Br)ccc2O)[nH]c1=O | 90* | -1 | 114* | 1
COC(=O)c1ccc(Nc2cc(C)nc3ccc(OC)cc23)cc1 | 36* | 0 | 20 | -2
CCOC(=O)c1c(C)[nH]c(C)c1C(=O)CCl | 71* | 0 | 7 | -1
COc1ccc(/C=C(/C#N)c2nc(C3CC3)cs2)cc1OC | -35 | 1 | 3 | 1
COc1c([N+](=O)[O-])c(=O)oc2ccc([N+](=O)[O-])cc12 | -2 | 0 | 7 | -2
COc1ccc(-c2nc(C(N)=O)c3[nH]c(=O)n(-c4ccc(F)cc4)c3n2)cc1 | 36* | 0 | -4 | 0
